ALDH1A1 block – inhibitors of human aldehyde dehydrogenase 1A1. P00352. Potency, µM (highest dose often 75.3 µM), without a hit: at the highest dose activity, negative = inhibition, most hits filed as inhibitors. Purified ALDH1A1, NADH fluorescence, propionaldehyde substrate. 7.3% of 220,000 active;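 note: potency is the fitted concentration of half-maximal effect; plate controls were no enzyme wells and a reference inhibitor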
PNC inhibitor – blocks assembly of the perinucleolar compartment. 3.1% of 140,000 active. activity change (PNC), negative = inhibition, % at 10 µM. PC3M PTB-GFP, PNC prevalence imaging, 16 h; stronger effect = lower value;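 active = readout at or below -70, meaning at least 70% loss of cells showing the perinucleolar compartment, a nuclear body marking cancer cells; inconclusive = readout between -30 and a set limit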;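 note: plate controls were DMSO wells for no effect and camptothecin positive control wells for full effect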
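Compounds are pinned in duplicate onto adhered PC3M cells stably expressing GFP-tagged PTB and incubated 16 h at 37 C. Cells are then fixed, nuclei stained with Hoechst, and PNC-positive cells counted.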
HPGD inh – HPGD (human) dehydrogenase inhibition; P15428; purified HPGD, NADH fluorescence kinetic, PGE2 substrate; Potency, µM, for inactives: top-dose activity change, negative = inhibition, usual class: inhibitors; 4.3% of 150,000 active; AID 894; note: potency is the fitted concentration of half-maximal effect
Target sequence (P15428 whole entry, looked up): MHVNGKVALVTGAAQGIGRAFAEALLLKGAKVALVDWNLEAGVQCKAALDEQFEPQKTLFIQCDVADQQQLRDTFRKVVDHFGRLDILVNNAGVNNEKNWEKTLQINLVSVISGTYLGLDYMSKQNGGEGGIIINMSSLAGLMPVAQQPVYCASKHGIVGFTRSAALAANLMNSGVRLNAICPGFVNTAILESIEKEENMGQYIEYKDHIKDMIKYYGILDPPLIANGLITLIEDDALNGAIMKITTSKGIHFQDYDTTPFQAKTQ
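NADH formation kinetics: reaction with 30 uM PGE2 and 1 mM NAD+ (final), 20 nM enzyme, Tris-HCl pH 8 with Tween 20, after 15 min compound preincubation at room temperature. Fluorescence change, last versus first of five reads.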
An asterisk follows results filed as active; [ ] = another dose, or the depositor's remark. This is a sample that favours compounds with a hit; in the whole collection about 11% have one here. Unless noted, calls come from the whole dose curve; as a rule, active = well fitted inhibition curve with a large enough effect (not every such curve was filed as active); inconclusive = small, poorly fitted or top-dose-only effect, or another doubt; inactive = no such curve, though single readings can be large or run the other way. Unless noted, % is set by controls: 0 for no effect and ±100 for the full control effect.

How did O=C(NC1=NCCS1)C1CCCCC1 do in these assays?
ALDH1A1 block: 7%

Results for CCCCCCOc1ccc(C(=O)O)cc1C#N ?
ALDH1A1 block: 16%; PNC inhibitor: inconclusive; HPGD inh: 20µM*

How did O=C(CN1CCCC1)NCC(=O)Nc1ccc(F)cc1 do in these assays?
ALDH1A1 block: 5%

What do the screens show for `Cc1ccc(OC(=O)c2cccc(S(=O)(=O)N3CCCC3)c2)c(-n2nc3ccccc3n2)c1`?
ALDH1A1 block: -2%; PNC inhibitor: 45; HPGD inh: inconclusive

How did O=C(c1ccccc1NS(=O)(=O)c1cccc2cccnc12)N1CCOCC1 do in these assays?
ALDH1A1 block: 13%

How did CC1(C)CC(=O)c2c(noc2-c2ccccc2)C1 do in these assays?
ALDH1A1 block: inconclusive; PNC inhibitor: -2; HPGD inh: 22µM*

Results for CCOc1ccc(Oc2c(/C=N/NC(=O)C3CC3)c(C)nn2-c2ccccc2)cc1 ?
ALDH1A1 block: 8%; PNC inhibitor: 6; HPGD inh: -12%

How did COc1cc2nc(CN(C)Cc3nc4ccccc4c(=O)[nH]3)[nH]c(=O)c2cc1OC do in these assays?
ALDH1A1 block: -8%; PNC inhibitor: 17; HPGD inh: -20%

What do the screens show for `COc1ccc(-c2nnc3ccc(SCC(=O)Nc4nc5ccccc5s4)nn23)cc1OC`?
ALDH1A1 block: -11%; PNC inhibitor: -13; HPGD inh: -29%

What do the screens show for `COC(=O)[C@@]1(Cc2ccc(F)cc2)[C@H]2c3cc(C(=O)N(C)C)n(Cc4ccc(O)c(OC)c4)c3C[C@H]2CN1C(=O)c1ccccc1`?
ALDH1A1 block: -9%; HPGD inh: -1%

Results for N=c1sccn1CC(=O)Nc1cccc2ccccc12 ?
ALDH1A1 block: 11%; PNC inhibitor: inconclusive; HPGD inh: 2%

Results for O=C(NC(=S)NCCSc1ccccc1)c1cccnc1 ?
ALDH1A1 block: 14µM*; PNC inhibitor: -95*; HPGD inh: -14%

How did CCCCCCc1c(C[C@H](N)C(=O)O)o[nH]c1=O do in these assays?
ALDH1A1 block: 4%; HPGD inh: -3%

What do the screens show for `O=c1[nH]c(=S)c2[nH]c(=O)n(-c3ccccc3)c2[nH]1`?
ALDH1A1 block: 0%[13.5 µM]; HPGD inh: -16%

What do the screens show for `Cn1cc2c(=O)n(/N=C/c3ccccc3)cnc2n1`?
ALDH1A1 block: -6%; PNC inhibitor: -82*; HPGD inh: -2%

How did O=C(NCC1CCCCC1)C12CN(Cc3ccccc3)CC1C(c1cccc([N+](=O)[O-])c1)=NO2 (configuration not stated) do in these assays?
ALDH1A1 block: inconclusive; PNC inhibitor: -20; HPGD inh: -11%

How did CCn1c(SCC(=O)NCC2CCCO2)nnc1-c1c[nH]c2ccccc12 (configuration not stated) do in these assays?
ALDH1A1 block: -19%; PNC inhibitor: 12; HPGD inh: 32µM*

Results for Cc1ccc(NS(=O)(=O)c2cc(NC(=O)c3ccc4c(c3)NC(=O)CS4)ccc2Cl)c(C)c1 ?
ALDH1A1 block: 10µM*

Results for CCOC(=O)C1=C(C)NC(SCC(=O)O)=C(C#N)C1c1ccco1 (configuration not stated) ?
ALDH1A1 block: inconclusive; PNC inhibitor: -13; HPGD inh: inconclusive

How did CCCC(=O)NCCc1ccc(S(N)(=O)=O)cc1 do in these assays?
ALDH1A1 block: 4.5µM*; PNC inhibitor: inconclusive; HPGD inh: -12%

How did Cc1cc(C)c(/C=N/n2c(C)cc(C)c(C#N)c2=O)c(C)c1 do in these assays?
ALDH1A1 block: 10%; PNC inhibitor: 37; HPGD inh: -10%

Results for C[C@@H]1/C=C\CC(=O)OC[C@H](C)C(=O)N2CCC[C@@H]2C(=O)OC1 ?
ALDH1A1 block: 0%[13.5 µM]

What do the screens show for `c1ccc(-c2cccc(N3CCC4(CCNCC4)CC3)c2)cc1`?
ALDH1A1 block: inconclusive; HPGD inh: -9%

Results for Cc1ccc(C(=O)c2cc([N+](=O)[O-])ccc2N2CCOCC2)cc1C ?
ALDH1A1 block: 32µM*; PNC inhibitor: inconclusive; HPGD inh: -16%

How did CCCNc1sc(S(=O)(=O)CCC)nc1S(=O)(=O)c1ccc(C)cc1 do in these assays?
ALDH1A1 block: 10µM*

What do the screens show for `CCN(CC)CCCC(C)NC(=O)c1ccc(-n2c(=O)c(=O)[nH]c3ccccc32)cc1` (configuration not stated)?
ALDH1A1 block: -4%; HPGD inh: -9%

What do the screens show for `Cc1ccc2cc(CNC(C)C)c(=O)[nH]c2c1`?
ALDH1A1 block: inconclusive; PNC inhibitor: 12; HPGD inh: -10%

How did O=C1[C@H]2[C@H]3[C@H](O)[C@H](O)C/C(=N/OC[C@@H](O)COCc4ccco4)[C@H]3CC[C@@H]2C(=O)N1C[C@@H]1CCCO1 do in these assays?
ALDH1A1 block: 2%[13.5 µM]

What do the screens show for `COC(=O)CC1C(=O)NCCN1C(=S)NC(=O)c1sc2ccccc2c1Cl` (configuration not stated)?
ALDH1A1 block: 13µM*

Results for CCC(=O)CC(NC(=O)OC)c1ccc(F)cc1 (configuration not stated) ?
ALDH1A1 block: 13%[13.5 µM]

How did N#CC(=C=[N-])c1nc2ccccc2nc1-[n+]1cccc(NC(=O)c2cccs2)c1 do in these assays?
ALDH1A1 block: -2%

What do the screens show for `Cc1cc(N2CCN(c3ccccc3)CC2)n2nnnc2n1`?
ALDH1A1 block: -12%; PNC inhibitor: -24; HPGD inh: -7%

What do the screens show for `Cc1ccccc1NC(=O)/C(C#N)=C\c1cccnc1`?
ALDH1A1 block: 4%; PNC inhibitor: -82*; HPGD inh: 0%

Results for O=S(=O)(Nc1cccc(C(F)(F)F)c1)c1cccnc1 ?
ALDH1A1 block: 16%; PNC inhibitor: 22; HPGD inh: -14%

Results for O=[N+]([O-])c1ccc2ncccc2c1CCc1c([N+](=O)[O-])ccc2ncccc12 ?
ALDH1A1 block: 11%[13.5 µM]; HPGD inh: -5%

How did CCOC(=O)N1CCN(C(=O)CN(c2cc(Cl)ccc2OC)S(=O)(=O)c2ccccc2)CC1 do in these assays?
ALDH1A1 block: 25µM*; PNC inhibitor: 41; HPGD inh: -5%

Results for Cc1ccc(S(=O)(=O)N(CC(=O)N2CCC(C)CC2)c2cccc(C)c2)cc1 ?
ALDH1A1 block: 11µM*; PNC inhibitor: 62; HPGD inh: -9%

What do the screens show for `COc1ccc(-n2c(=O)c(-c3ccc(Cl)cc3)nc3cncnc32)cc1`?
ALDH1A1 block: -1%; HPGD inh: -8%

Results for Cc1cc(O)c(C(C)C)cc1N=Cc1cc([N+](=O)[O-])ccc1O ?
ALDH1A1 block: -11%

What do the screens show for `CCn1c(SCC(=O)NC2CCS(=O)(=O)C2)nnc1-c1ccccc1` (configuration not stated)?
ALDH1A1 block: 2%

How did O=C(c1cnccn1)N1CCC2(CC1)CCN(c1ccccc1)CC2 do in these assays?
ALDH1A1 block: -4%; HPGD inh: -1%

How did COc1ccc(-c2nc(-c3ccccc3)c(-c3cc([N+](=O)[O-])ccc3C)[nH]2)cc1OC do in these assays?
ALDH1A1 block: -7%; PNC inhibitor: -10; HPGD inh: -26%

Results for COc1ccccc1N1CSC2=C(C#N)C(c3ccc(SC)cc3)CC(=O)N2C1 (configuration not stated) ?
ALDH1A1 block: 8.9µM*; PNC inhibitor: -17; HPGD inh: 8.9µM*

How did CCCc1nnc(NC(=O)c2ccc(N3C(=O)C4C5C=CC(C5)C4C3=O)cc2)s1 (configuration not stated) do in these assays?
ALDH1A1 block: -5%; PNC inhibitor: 3; HPGD inh: -18%

Screening data deposited in PubChem BioAssay by National Center for Advancing Translational Sciences (NCATS).
